Sampled rows, rich in hits. Any-hit rate of the full collection: about 3.1%.
S16 F2sN tox = toxic to S16 Pmp22-F2sN Schwann cells | actives 0.48% (n = 43,000) | AID 1508642 | Potency, µM (titrated, usually from 57.5 µM), for inactives: at the highest dose activity change, negative = cytotoxicity, hits mostly cytotoxic | S16 Pmp22-F2sN Schwann cells viability, CellTiter-Glo, 24 h; also: nearly all actives have a fitted effect of over 65% in size
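Rat S16 Schwann reporter line, 24 h treatment with library compounds delivered at 23 nL per well. Cell viability by CellTiter-Glo luminescence.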
pS6 MEF inh = mTORC1 pathway inhibition measured by phospho-rpS6; Tsc2-/- p53-/- MEF, phospho-rpS6 immunofluorescence/PI, 24 h; actives 0.78% (n = 44,000); Potency, µM (doses to about 38.3 µM), for the others: top-dose activity change, negative = inhibition, hits mostly inhibitors; AID 493208;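 also: plate controls were DMSO for no effect and rapamycin for full effect; nearly all actives have a fitted effect of over 50% in size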
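Read-out: phospho-S6 Alexa-488 intensity over PI intensity per well, scored as % active cells using thresholds from rapamycin (7.5 nM) and DMSO controls. Tsc2-/-, p53-/- MEFs exposed to compound for 24 h; PI cell count recorded as viability.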
p53null 39C tox = selectivity test: cytotoxicity in p53 null cells, nonpermissive temperature. H1299 p53-null (neo) cells, 39C, ATPlite viability, 24 h. Potency, µM (top dose mostly 46.1 µM), for inactives: top-dose activity, negative = cell killing, actives largely listed as cytotoxic. actives 0.97% (n = 55,000). AID 904;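 also: 0% = DMSO only and -100% = full killing by 100 µM tamoxifen; nearly all actives have a fitted effect of over 50% in size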
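Cells seeded at 600/well, 37C overnight. Compound added (up to 46 uM), plates shifted to 39C for 24 hr. ATPlite added, luminescence read after 20 min at room temperature.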
OvCa metastasis = ovarian cancer metastasis inhibition, 3D TME model; SKOV3ip1-GFP adhesion/invasion on 3D omental model, fluorescence; actives 0.1% (n = 46,000); Potency, µM (titrated, usually from 45.8 µM), inactives show at the highest dose activity change, negative = inhibition, hits mostly inhibitors;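 also: plate controls were DMSO wells for no effect and tomatine positive control wells for full effect; nearly all actives have a fitted effect of over 65% in size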
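qHTS, 4-pt dose (0.36-46 umol/L); SKOV3ip1-GFP, 1,200 cells/well, no FBS; primary omental fibroblast/mesothelial co-culture 48 h pre-grown; 2 h RT + 16 h 37 C; PBS wash, 4% PFA; GFP count 488/509 nm.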
PMP22 txn = PMP22 gene transcription modulation | S16 Pmp22-F2sN Schwann cells (luciferase reporters placed in the Pmp22 gene), FLuc/NLuc coincidence luminescence, 24 h | Potency, µM (titrated, usually from 57.5 µM), inactives show top-dose activity change, negative = inhibition, hits mostly inhibitors | actives 2% (n = 43,000) | AID 1508649; active = clear falling dose curves in both reporters; inconclusive = both reporters move, but less clearly or upward; inactive = either reporter flat; the % is the NLuc reporter signal
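qHTS, 1536-well. Cells seeded, compounds added by pin tool, 24 h 37C. Nano-Glo reagent 1 (lysis/FLuc), 10 min RT, read; Stop&Glo, 10 min RT, read NLuc.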
p53null 32C tox = p53 null cell cytotoxicity, permissive temperature; H1299-neo p53 null cells, ATP luminescence, 24 h, 32C; Potency, µM (top dose mostly 46.1 µM), inactives show top-dose activity change, negative = cytotoxicity, actives largely listed as cytotoxic; actives 0.62% (n = 55,000); AID 903;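 also: 0% = DMSO only and -100% = full killing by 100 µM tamoxifen; nearly all actives have a fitted effect of over 55% in size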
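H1299-neo (p53-null) cells, 600/well, were pre-incubated overnight at 37C, then exposed to compounds at up to 46 uM for 24 hr at 32C. Viability was measured as ATP content by luminescence, and AC50 values came from Hill fits.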
The depositor's hits bear a star; i = inactive; ? = inconclusive; . = no result given. Unless noted, calls follow the shape of the dose curve; as a rule, active = well fitted curve in the direction sought with a large enough effect; inconclusive = small, poorly fitted or top-dose-only effect, or another doubt; inactive = no such curve, though single readings can be large; an effect the other way counts as inactive or inconclusive. Unless noted, % is scaled to controls: 0 for no effect and ±100 for the full control effect; potency is read from the fitted curve at half-maximal effect.

SMILES	S16 F2sN tox	pS6 MEF inh	p53null 39C tox	OvCa metastasis	PMP22 txn	p53null 32C tox
COc1cc(C2CC(=O)c3c([nH]c(C(=O)OCC4CCCCC4)c3C)C2)cc(OC)c1OC (configuration not stated)	-11%	-20%	-28%	18%	5.7µM*	-14%
CCc1ccc(S(=O)(=O)Nc2cccc(-c3ccc(N4CCCCC4)nn3)c2)s1	.	0%	13µM*	0%	.	16µM*
CC1CCN(S(=O)(=O)c2ccc(C(=O)Nc3sc4c(c3C(N)=O)CC(C)(C)NC4(C)C)cc2)CC1	?	18µM*	8%	?	?	15%
FC(F)(F)c1cccc(N2CCN(c3ncnc4c3nc3n4CCCC3)CC2)c1	?	0%	-15%	3%	13µM*	-7%
Cc1cccc(NC(=O)CCCn2c(C)c3cnn(-c4ccccc4)c(=O)c3c2C)c1C	-4%	1%	-7%	i	-22%	-3%
Cc1ccccc1CNC(=O)CCCn1c(=O)c2cccn2c2ccccc21	-11%	-2%	12%	i	16µM*	-4%
O=C(CSc1nnc(NC(=O)NC2CCCCC2)s1)Nc1ccccc1F	10%	1%	?	i	19%	10µM*
CC(=O)Nc1ccc(NC(=O)CCc2c(C)nc3c(c(C)nn3-c3ccccc3)c2C)cc1	-7%	-2%	?	-7%	-7%	0%
CCCNc1ncnc2onc(C)c12	?	-3%	2%	1%	0%	-4%
Cc1ccc(-c2cnc(NCc3c(F)cccc3Cl)n2C)cc1	-18%	-26%	-17%	-3%	-114%	-21%
O=C(C=Cc1c(C(=O)O)[nH]c2cc(Cl)cc(Cl)c12)Nc1ccccc1	.	.	.	-17%	.	.
Cc1cc(Nc2ncc3c(n2)N(C)C(=O)N(c2cc(NC(=O)c4cccc(C(F)(F)F)c4)ccc2C)C3)n(C)n1	.	.	.	2%	.	.
CN(C)C1CCN(C(=O)c2ccc(NC(=O)Nc3nc(N4CCOCC4)nc(N4CCOCC4)n3)cc2)CC1	.	.	.	22%	.	.
Cc1ccc(S(=O)(=O)Nc2cc(Cl)ccc2C(=O)Nc2nc(-c3ccccc3)cs2)cc1	.	.	.	4%	.	.
COc1ccc2nc3sc(C(=O)Nc4cc(Cl)c(OC)cc4OC)cc3cc2c1	3%	4%	10µM*	0%	-6%	-9%
Cc1cccc(N2CCN(CCNC(=O)Nc3ccc(Cl)cc3)CC2)c1C	?	18µM*	?	?	?	?
Cc1cc(=O)n2nc(N3CCC(C(=O)Nc4ccc(Br)c(C)c4)CC3)sc2n1	1%	-2%	-6%	i	15µM*	9%
O=C(Nc1ccccn1)c1cc2ccccc2o1	.	.	5µM*	.	.	4µM*
CC1C(=O)N2CCCc3cc(S(=O)(=O)Nc4ccc(Br)cc4F)cc1c32 (configuration not stated)	-2%	13µM*	-2%	-1%	4%	1%
Cc1c(NC(=O)OC[C@@H]2COCCN2)cn2ncnc(Nc3ccc4c(cnn4Cc4cccc(F)c4)c3)c12	.	.	.	-15%	.	.
Oc1ccc(NCc2ccccc2OCc2ccc(Cl)cc2)cc1	20µM*	?	?	i	?	-26%
